The values that follow come from PubChem BioAssay (EPA / NIEHS).

Molecules are shown by their SMILES. Inconclusive results are not listed. The source holds several records for some structures; these can differ, active in one and inactive in another. Active and inactive are the calls of the source. Rule for the calls, unless noted: active = hit-call score of the fitted dose curve at least 0.9, where 1 is the maximum; inactive = score below 0.9.

Test [1] in a line: CCTE_Shafer_MEA_acute_per_burst_spike_number_mean: CCTE's Neural Acute Assay for Average Number of Spikes Per Burst, Shafer Lab (AID 2284015).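 Note: hits are decreases in mean spikes per burst versus baseline.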 The method in brief:
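Read-out: percent change in mean spikes per burst, each well's post-exposure 40-min recording versus its own 40-min baseline. Rat cortical cultures, DIV 13 or 15, compounds 0.03-40 uM; DMSO is negative control, loss-of-signal fitting.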

A short description of test [2]: CCTE_Shafer_MEA_acute_interburst_interval_mean: CCTE's Neural Acute Assay for Mean Interburst Interval, Shafer Lab (AID 2284016).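 Note: percent change of mean interburst interval versus each well's own pre-dose baseline; curves fitted for decrease in interburst interval relative to DMSO.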 The method in brief: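 Rat cortical cultures, DIV 13/15; 20 min equilibration, 40 min baseline, compound 0.03-40 uM, 40 min re-recording, 37 C. Spikes detected at 8x rms noise (300-5000 Hz band-pass). Endpoint: % change in interburst interval, fitted in loss direction vs DMSO.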

A short description of test [3]: CCTE_Shafer_MEA_acute_burst_percentage_mean: CCTE's Neural Acute Assay for Percentage of Spikes in a Burst, Shafer Lab (AID 2284017).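 For AC50: curve fitted for loss of signal so potency reflects decreased burst percentage.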 The method in brief:
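Rat cortical cultures, DIV 13/15, 37 C. Spikes detected at 8x rms noise (300-5000 Hz band-pass). Burst spikes/total spikes averaged across electrodes per well; % change post- vs pre-treatment (40 min each), loss-of-signal fit vs DMSO.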

Test [4] is described as follows: CCTE_Shafer_MEA_acute_burst_percentage_std: CCTE's Neural Acute Assay for Standard Deviation of Burst Percentage, Shafer Lab (AID 2284018).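 Note: fitted in the negative direction so actives lower burst percentage SD.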 The procedure, abridged:
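Primary rat cortical neurons on 16-electrode MEA wells were recorded 40 min at baseline (DIV 13 or 15), then 40 min after compound (0.03-40 uM), at 37 C. Well value is SD across electrodes of spikes-in-bursts/total spikes; endpoint is percent change, DMSO-referenced.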

Test [5] can be described thus: CCTE_Shafer_MEA_acute_per_network_burst_spike_number_mean: CCTE's Neural Acute Assay for Average Number of Spikes in a Network Burst, Shafer Lab (AID 2284019).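 For AC50: curve fitted for loss of signal so actives reduce spikes per network burst.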 The procedure, abridged: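 Primary rat cortical neurons on 16-electrode MEA wells, DIV 13 or 15, 37 C; 40-min baseline then 40-min recording with compound (0.03-40 uM). Spikes per network burst (total spikes/number of bursts) expressed as percent change from baseline, DMSO reference.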

Test [6] in a line: CCTE_Shafer_MEA_acute_per_network_burst_electrodes_number_mean: CCTE's Neural Acute Assay for Mean Number of Electrodes in a Network Burst, Shafer Lab (AID 2284021).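 Note: curves fitted for decreases only so hits reduce electrodes per burst.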 The procedure, abridged: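 Rat primary cortical neurons on 16-electrode MEA wells were recorded 40 min at baseline on DIV 13 or 15, then 40 min after compound (0.03-40 uM), at 37 C. Value is percent change per well, fitted in loss direction versus DMSO.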

A short description of test [7]: CCTE_Shafer_MEA_acute_network_burst_percentage: CCTE's Neural Acute Assay for Percentage of Network Bursts, Shafer Lab (AID 2284022).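 Note: curves fitted for loss so actives lower network burst percentage.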 The procedure, abridged:
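Primary rat cortical neurons on 16-electrode MEA wells, treated on DIV 13 or 15 with compound (0.03-40 uM); 40-min baseline and 40-min post-exposure recordings at 37 C. Value is percent change in spikes within network bursts versus baseline, DMSO negative control.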

Test [8] is described as follows: CCTE_Shafer_MEA_acute_cross_correlation_area: CCTE's Neural Acute Assay for Area of Cross Correlation, Shafer Lab (AID 2284024).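 Note: area under pooled inter-electrode spike cross-correlation near zero lag as percent change from own baseline; curves fitted for loss of cross-correlation area so actives lower synchrony.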 The method in brief:
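Primary rat cortical neurons on 48-well MEA plates (16 electrodes/well) were recorded 40 min at baseline on DIV 13 or 15, then 40 min with compound (0.03-40 uM) at 37 C; cross-correlation area expressed as percent change from baseline.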

A short description of test [9]: CCTE_Shafer_MEA_acute_cross_correlation_HWHM: CCTE's Neural Acute Assay for Cross Correlation at Half Width at Half Maximum, Shafer Lab (AID 2284026).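 For outcome: spontaneous network firing of rat primary cortical neurons on multiwell microelectrode arrays.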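 Note: hits are a decrease in cross-correlogram half width relative to DMSO.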 The procedure, abridged: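 Primary rat cortical neurons on 16-electrode MEA wells; 40-min baseline on DIV 13 or 15, then 40-min recording with compound (0.03-40 uM) at 37 C. HWHM of spike cross-correlogram expressed as percent change from baseline per well, DMSO reference.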

Test [10] can be described thus: CCTE_Shafer_MEA_acute_synchrony_index: CCTE's Neural Acute Assay for Synchrony, Shafer Lab (AID 2284027).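 Note: network synchrony index of spontaneous spiking in primary rat cortical neurons on MEAs; fitted for loss of signal so actives lower synchrony relative to DMSO.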 The procedure, abridged:
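Spontaneous firing of mature rat cortical networks is captured extracellularly on microelectrode arrays at 37 C, with wells needing ≥10 active electrodes. Each compound (0.03-40 uM) is judged by the change in synchrony index from baseline over 40 min.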

Test [11] has as its target Estrogen receptor (Homo sapiens) (UniProt P03372). The experiment in a line: CCTE_Deisenroth_AIME_384WELL_LUC_Active: CCTE's 384-well Estrogen Receptor Transactivation Assay with AIME metabolic competence (ERTA luciferase; metabolism positive), Deisenroth Lab (AID 2284030; active = hit-call score of the fitted dose curve at least 0.9, where 1 is the maximum). The method in brief:
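Test chemicals (10-point series, 0.002 - 200 uM) were preincubated 2 hours with alginate-immobilized phenobarbital/beta-naphthoflavone-induced male Sprague Dawley rat liver S9; conditioned medium then went onto VM7Luc4E2 breast cells for 24 hour. Luciferase gain-of-signal fitted relative to 17beta-estradiol.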

For test [12] the target is unchanged. The experiment in a line: CCTE_Deisenroth_AIME_384WELL_LUC_Inactive: CCTE's 384-well Estrogen Receptor Transactivation Assay without AIME metabolic competence (ERTA luciferase; metabolism negative), Deisenroth Lab (AID 2284038; active = hit-call score of the fitted dose curve at least 0.9, where 1 is the maximum;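 note: hits raise estrogen receptor luciferase signal so potencies reflect agonists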). The procedure, abridged: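 Chemicals (10-point series, 0.002 - 200 uM) were incubated 2 hours with alginate-water microsphere lids lacking S9, then the conditioned medium was transferred to VM7Luc4E2 breast cells for 24 hour. Luciferase induction was read by bioluminescence, fitted upward relative to 17beta-estradiol.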

Test [13] in a line: CCTE_Shafer_MEA_dev_firing_rate_mean: CCTE's Neural Network Formation Assay for Mean Firing Rate, Shafer Lab (AID 2284031).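 Note: AUC of well mean spike rate recorded on DIV 5 7 9 and 12.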 The method in brief: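 Developing rat cortical networks on MEA plates undergo 12-day compound exposure. Firing frequency, averaged across active electrodes, is integrated as area under the curve over four recording days, referenced to DMSO.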
Test [14] in a line: CCTE_Shafer_MEA_dev_per_burst_spike_percent: CCTE's Neural Network Formation Assay for Percent of Spikes in a Burst, Shafer Lab (AID 2284032).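 For AC50: fitted as a decrease in burst spike percentage below DMSO baseline.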 The method in brief:
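Rat primary cortical neurons on 16-electrode MEA wells, dosed from plating day 0 for 12 days with renewal on DIV 5 and 9; spikes-in-bursts percentage averaged over bursting electrodes, collapsed as AUC across days 5, 7, 9, 12; loss direction versus DMSO.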

Test [15] in a line: CCTE_Deisenroth_AIME_384WELL_CTox_Active: Cytotoxicity Assessment (CTOX) in CCTE's 384-well Estrogen Receptor Transactivation Assay with AIME metabolic competence (metabolism positive), Deisenroth Lab (AID 2284037; active = hit-call score of the fitted dose curve at least 0.9, where 1 is the maximum;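 note: chemicals first conditioned 2 h by alginate-bound induced rat liver S9 before cells; activity means signal loss indicating cell death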). The method in brief: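 VM7Luc4E2 breast cells received medium pre-incubated 2 h with chemical over alginate microspheres holding induced male Sprague Dawley rat liver S9; viability read 24 h later by protease-substrate fluorescence. Loss of signal, bidirectional fit, 0.002–200 uM.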

Test [16] can be described thus: CCTE_Deisenroth_AIME_384WELL_CTox_Inactive: Cytotoxicity Assessment (CTOX) in CCTE's 384-well Estrogen Receptor Transactivation Assay without AIME metabolic competence (metabolism negative), Deisenroth Lab (AID 2284039; active = hit-call score of the fitted dose curve at least 0.9, where 1 is the maximum;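 note: cell viability via live-cell protease substrate cleaved to fluorescent probe; cells exposed 24 h to medium preincubated 2 h with alginate-water beads without S9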). The procedure, abridged:
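Metabolism-negative arm: chemicals (10-point, 0.002 - 200 uM) preincubated 2 h with alginate-water lids, medium moved onto VM7Luc4E2 cells for 24 h. Fluorescent live-cell protease readout; bidirectional curve fit.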

Chain of Estrogen receptor (Homo sapiens) (P03372 whole entry, looked up): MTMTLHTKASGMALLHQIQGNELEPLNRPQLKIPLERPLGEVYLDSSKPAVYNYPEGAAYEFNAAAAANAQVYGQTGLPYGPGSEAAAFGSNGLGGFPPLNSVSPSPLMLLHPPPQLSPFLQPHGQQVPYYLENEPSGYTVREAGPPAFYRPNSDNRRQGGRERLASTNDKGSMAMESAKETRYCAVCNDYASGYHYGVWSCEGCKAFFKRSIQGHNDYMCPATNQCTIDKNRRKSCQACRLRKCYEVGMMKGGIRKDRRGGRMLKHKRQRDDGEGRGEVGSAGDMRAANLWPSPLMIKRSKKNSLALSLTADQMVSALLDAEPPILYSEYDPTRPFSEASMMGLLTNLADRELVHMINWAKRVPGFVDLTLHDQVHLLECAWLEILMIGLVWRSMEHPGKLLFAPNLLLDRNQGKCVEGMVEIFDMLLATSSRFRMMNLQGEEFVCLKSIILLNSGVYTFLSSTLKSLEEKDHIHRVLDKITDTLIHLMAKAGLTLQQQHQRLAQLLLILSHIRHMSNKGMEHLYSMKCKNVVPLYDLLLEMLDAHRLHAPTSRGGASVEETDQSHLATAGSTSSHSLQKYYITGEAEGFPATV

In the case of `Cc1ccc(C(C)C)c(O)c1`, the compound was called inactive in test [1], in test [2], in test [4], in test [5], in test [6] and in test [7]. The outcome in test [8], in test [9], in test [10], in test [11] and in [12] was inactive. For the same compound, the AC50 – broadly, the concentration at which the activity in the assay is half-maximal – in test [3] is 20 µM (active).
`CC(C)(C)c1cc(O)c(C(C)(C)C)cc1O`: the outcome in test [1], in test [3], in test [4], in test [6], in test [7] and in test [10] was inactive. The AC50 in [2] was 31.4 µM (active); in [5] it was 4.33 µM (active); in test [9], 31.7 µM (active).
As to `C=CCOC(=O)c1ccccc1C(=O)OCC=C`, the compound was classed as inactive in [1], in test [2], in test [5], in test [6], in test [7] and in test [8]. The call in test [9] and in [10] was inactive. Moreover, the AC50 in [3] and in test [4] was 20 µM (active) in each case.
Regarding `CC(=O)Oc1ccccc1C(=O)O`, the call in [1], in test [2], in test [3], in test [4], in test [5] and in test [6] was inactive. The outcome in test [7], in test [8], in [9], in test [10], in test [11] and in test [13] was inactive. Further, the result in test [14] and in [12] was inactive.
Consider `CN1CCCC1=O`, for which the call in test [1], in test [2], in test [3], in test [4], in [5] and in test [6] was inactive. The call in test [7], in [8], in [9], in test [10], in test [11] and in [15] was inactive. The compound was called inactive in test [12] and in [16].
Regarding `CCCc1cc(=O)[nH]c(=S)[nH]1`, the outcome in test [1], in test [2], in test [3], in test [4], in test [5] and in test [6] was inactive. The compound was classed as inactive in test [7], in [8], in [9], in [10], in test [11] and in test [13]. Also, the compound was called inactive in test [14], in [15], in [12] and in test [16]. Moreover, in [14], the AC50 was 22.9 µM (active).
As for `Nc1ccc2c(c1)C(=O)c1ccccc1C2=O`, the call in [1], in test [2], in test [3], in test [4], in test [5] and in test [6] was inactive. Also, the result in test [7], in test [8], in test [9], in test [10] and in test [15] was inactive. Besides, the figures for the AC50 in test [11] and in [12] were 72.1 µM (active) and 11.2 µM (active), respectively.
Regarding `Nc1nc(N)c2nc(CNc3ccc(C(=O)N[C@@H](CCC(=O)O)C(=O)O)cc3)cnc2n1`, the result in [1], in [2], in [3], in [4], in test [5] and in test [6] was inactive. Besides, the compound was classed as inactive in [7], in [8], in test [9] and in test [10].
